# Compounds with a hit are over-represented: about 6.1% of the library has one in this group of screens.
# 15-hLO inh: 15-hLO (ALOX15) enzyme inhibition; purified 15hLO-1, xylenol orange hydroperoxide absorbance; Potency, µM (doses to about 57.1 µM), actives largely listed as inhibitors; 74,000 tested, 1.4% active; also: nearly all actives have a fitted effect of over 55% in size
#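 Readout: Fe(III)-xylenol orange absorbance, 573-to-405 nm ratio as reaction progress. Enzyme 40 nM purified human 15hLO-1, substrate 50 uM arachidonic acid, 6 min RT after 15 min compound preincubation; Hepes pH 7.5 buffer with Triton X-100.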
# Bst PK mod: modulators of Bacillus stearothermophilus pyruvate kinase | purified pyruvate kinase, luminescence ATP production; ribose 5-phosphate activator present at AC10 | Potency, µM | 51,000 tested, 1.2% active; in the data active = potency below about 11 µM; inconclusive = mostly about 12 µM to 25 µM;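 the screen sought inhibitors and activators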
# Hsp90 Hop PPI: changes Hsp90-Hop TPR2A binding signal, up or down; AID 595; Potency, µM (titrated, usually from 57 µM); AlphaScreen TPR2A-His6 binding biotin-Hsp90 C-terminal peptide; 71,000 tested, 0.44% active; active = well fitted curve in either direction with a large enough effect; inconclusive = small, poorly fitted or top-dose-only effect, or another doubt
# ERK AVP block: inhibitors of vasopressin-stimulated ERK signaling pathway; HEK293-V1b, vasopressin-stimulated pERK AlphaScreen; Potency, µM (doses to about 57.5 µM), most hits filed as inhibitors; 72,000 tested, 0.99% active; AID 995; also: nearly all actives have a fitted effect of over 55% in size
#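 Overnight-seeded V1b-HEK293 cells in 1% FBS got compound, then vasopressin (25 nM final, 5 min, 37C), then lysis buffer. AlphaScreen detection of phospho-ERK; activity normalized to basal and full-stimulation controls.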
# FLuc inh: inhibitors of firefly luciferase; P08659; purified firefly luciferase, luminescence, 8 min; Potency, µM (doses to about 57.1 µM), hits mostly inhibitors; 72,000 tested, 2.2% active; AID 411; also: nearly all actives have a fitted effect of over 40% in size
# Target sequence (P08659 whole entry, looked up): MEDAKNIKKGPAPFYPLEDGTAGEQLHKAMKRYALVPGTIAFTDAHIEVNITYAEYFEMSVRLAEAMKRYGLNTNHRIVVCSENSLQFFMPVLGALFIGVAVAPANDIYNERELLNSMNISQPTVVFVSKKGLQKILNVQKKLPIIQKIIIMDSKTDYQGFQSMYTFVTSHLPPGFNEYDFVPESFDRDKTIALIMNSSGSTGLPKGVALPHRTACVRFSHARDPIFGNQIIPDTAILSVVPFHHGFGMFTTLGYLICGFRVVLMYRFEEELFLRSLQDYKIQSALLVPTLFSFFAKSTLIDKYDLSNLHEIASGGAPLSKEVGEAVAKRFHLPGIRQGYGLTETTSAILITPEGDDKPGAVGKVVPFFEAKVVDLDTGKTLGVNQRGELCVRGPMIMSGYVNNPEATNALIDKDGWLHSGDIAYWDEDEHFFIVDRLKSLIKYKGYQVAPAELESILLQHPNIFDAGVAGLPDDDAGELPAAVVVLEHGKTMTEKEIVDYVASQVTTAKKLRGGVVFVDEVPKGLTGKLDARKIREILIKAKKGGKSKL
#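 Substrate buffer containing 10 uM ATP (pH 7.2 imidazole, Mg2+, KCl, detergent, BSA) is dispensed, compound pinned in, then luciferase/luciferin detector mix added. After 8 min at ambient temperature, light output is measured.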
# Tau filament bind: binds recombinant human tau filaments | recombinant tau filaments, thioflavin S fluorescence, 15 h; filaments grown with octadecylsulfate alongside compound | Potency, µM (series often up to 57.1 µM) | 71,000 tested, 2% active;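 also: actives lower thioflavin S fluorescence by blocking filaments or displacing dye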
#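 His-tagged recombinant human tau (exons 2, 3 and 10 included), 1 uM, was induced to fibrillize by 30 uM sodium octadecylsulfate with compound present. After 15 h at 37 C, thioflavine S fluorescence (ex 450, em 510 nm) was read.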
# A number is an active result; i = inactive; ? = inconclusive; nt = no result given; [ ] = dose if it differs, or a comment. Unless noted, calls follow the shape of the dose curve; as a rule, active = well fitted curve in the direction sought with a large enough effect; inconclusive = small, poorly fitted or top-dose-only effect, or another doubt; inactive = no such curve, though single readings can be large; an effect the other way counts as inactive or inconclusive.
SMILES,15-hLO inh,Bst PK mod,Hsp90 Hop PPI,ERK AVP block,FLuc inh,Tau filament bind
N=C1N=C(N)c2cc3ccccc3cc21,i,nt,i,i,nt,2.5µM
CCCC(c1nnnn1Cc1ccc(F)cc1)N1CCN(C2CCCCC2)CC1 (stereo not given),?,i,i,32µM,i,i
O=C1C2C3C=CC(C3)C2C(=O)N1CNc1ccc(O)cc1 (stereo not given),?,i,i,i,i,16µM
Cc1ccc2cc(CN(CCN3CCOCC3)Cc3nnnn3Cc3ccco3)c(=O)[nH]c2c1C,i,i,i,i,i,i
CC(=O)Nc1nc(COc2ccccc2)cs1,i,nt,i,i,i,i
CC#CCOC(=O)C1=CCCN(C)C1,i,nt,i,i,i,i
Cc1ccc2nsnc2c1S(=O)(=O)Nc1cccc2nsnc12,i,i,i,i,i,i
CN1CCN(CCCNc2nc3ccccc3c3nc(-c4ccccc4)nn23)CC1,i,10,i,i,i,i
COc1ccc(-c2nc(C#N)c(NCCN(C)C)o2)cc1,i,nt,i,i,i,i
CCOCCCn1c(C)nc2c(c1=O)c1nc3ccccc3nc1n2CCC1=CCCCC1,25µM,i,i,i,i,1.6µM
COc1ccc(C(=O)NC(=O)Nc2cc(C)ccn2)cc1,i,0.635,i,i,0.501µM,i
COc1ccc2[nH]cc(CCNc3ncncc3-c3cccc(C#N)c3)c2c1,i,nt,i,?,i[2.29 µM],i
COc1ccccc1CN1CCC2(CC1)CCN(C(=O)c1cccn1C)CC2,i,nt,i,i,i[11.4 µM],i
COc1ccc2c(c1)-c1nc(NC(=O)c3ccco3)sc1CC2,i,nt,i,?,i,i
CCOc1ccccc1N1Cc2cc(C)c(C)cc2C1,i,nt,?,i,i,7.9µM
COCCCNC(=O)C(C#N)c1nc2ccccc2nc1N1CCCC1 (stereo not given),nt,i,nt,nt,i,nt
CCc1ccc(-c2cn(-c3nc(C)cc(C)n3)c(=N)o2)cc1,i,nt,i,i,16µM,i
Nc1ccc(CCc2nc3ccccc3o2)cc1,i,i,i,i,25µM,i
CCCc1ncc(C(=O)c2ccc(OC)cc2)n1C,10µM,nt,i,i,i,i
O=S(=O)(NCCO)c1cccc2cccnc12,i,nt,i,nt,i,i
CCN1C(=O)CC(N2CCN(c3ccc(C(=O)c4ccccc4)cc3)CC2)C1=O (stereo not given),i,nt,i,16µM,?,i
Cc1ccc(NCN2C(=O)C3C4C=CC(C4)C3C2=O)cc1 (stereo not given),i[11.4 µM],nt,i[11 µM],i,i,i[11.4 µM]
CCC(=O)Nc1nc2ccc(NC(C)=O)cc2s1,i,i,i,i,i,i
NCCNCCNCCNCCN,i,nt,5.01µM,i,nt,i
Cn1cc(-c2nc3ccccc3[nH]2)c2ccccc21,i,?,i,i,12.6µM,i
SMILES,15-hLO inh,Bst PK mod,Hsp90 Hop PPI,ERK AVP block,FLuc inh,Tau filament bind
Cc1ccc(NC(=O)c2ccco2)cc1C,i,nt,i,i,15.8µM,i
CC(=O)[C@H]1[C@@H]2C(=O)N(c3cccc(Cl)c3)C(=O)[C@@H]2[C@H]2c3ccccc3C=CN21,nt,i,nt,nt,i,nt
CCOC(=O)C1=C(CSc2nc(C)ccc2C#N)OC(N)=C(C#N)C1c1cccc(OC)c1OC (stereo not given),20µM,i,i,i,i,i
O=C(NCCN1CCN(c2ccccc2)CC1)c1cccn2c(=O)c3cc(Cl)ccc3nc12,i,i,i,i,i,15.8µM
c1ccc(OCc2nnc3sc(-c4cccs4)nn23)cc1,?,i,i,i,i,i
O=C(O)C[C@H](NC(=O)CP(=O)(O)O)C(=O)O.[NH-][C@@H]1CCCC[C@@H]1[NH-].[Pt],i[11.4 µM],nt,i[11 µM],i[11.5 µM],i[11.4 µM],i[11.4 µM]
CCCCCCCCN,i,nt,?,i,nt,i
Oc1ccc(-c2[nH]ncc2-c2cccc3cccnc23)c(O)c1,i,5.9,i,i,i,i
Nc1cccc(-c2nc3ccccc3[nH]2)c1,i,nt,i,i,12.6µM,i
O=C(Nc1ccc2c(c1)OCCO2)C1CCC1,i,i,i,i,i,i
COc1ccc(C/C(O)=C(\C#N)c2nc3ccccc3[nH]2)cc1OC,i,nt,i,i,i,i
